Screening data as filed in PubChem.
DAX1 inh-1 – DAX1 (NR0B1) inhibition, primary screen; HEK293T StAR-luciferase reporter, SF-1/DAX-1 repression relief; inhibition, % at 6.8 µM; 370,000 compounds, 1.1% hits; AID 652010;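 active = inhibition above the mean over all tested compounds plus 3 SD, cut at about 3.6% in these data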;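 also: 0% = DAX-1 cells with DMSO and 100% = cells lacking DAX-1 with DMSO; higher inhibition means more luminescence from relief of DAX-1 repression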
DAX1 inh-2 – NR0B1 (DAX1) inhibition | P51843 | inhibition, % at 6.75 µM | HEK293 Gal4-DAX1 luciferase reporter, luminescence | 340,000 compounds, 0.99% hits;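 active = inhibition above the mean over all tested compounds plus 3 SD, cut at about 4.2% in these data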;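 also: 0% = DAX1-transfected cells with DMSO and 100% = empty-vector control cells with DMSO; inhibition shows as a rise in luminescence from relieved DAX1 repression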
Target sequence (P51843 207-470 limits assumed): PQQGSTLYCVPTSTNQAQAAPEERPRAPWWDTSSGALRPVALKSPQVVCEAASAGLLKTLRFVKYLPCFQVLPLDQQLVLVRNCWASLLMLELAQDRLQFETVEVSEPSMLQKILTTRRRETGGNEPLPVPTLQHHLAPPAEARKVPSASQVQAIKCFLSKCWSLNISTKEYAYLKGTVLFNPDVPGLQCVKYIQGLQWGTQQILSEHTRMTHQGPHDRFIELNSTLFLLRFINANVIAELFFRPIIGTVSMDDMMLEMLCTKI
hgDAF-12 ag – agonists of H. glycines DAF-12 nuclear receptor. HEK293 GAL4-hgDAF12 UAS-luciferase reporter, agonist luminescence; normalized to butyrate control. activation, % at 6.8 µM. 370,000 compounds, 1.8% hits. AID 687014;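 active = activation above a cutoff set at the mean of all screened compounds plus 3 SD, cut at about 10% in these data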;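 also: 0% = DMSO wells and 100% = sodium butyrate wells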
hcDAF-12 act – H. contortus DAF-12 activation, primary screen | HEK293 hcDAF-12 lit1-tk-luc reporter, luminescence; 0% DMSO, 100% Δ7-dafachronic acid | activation, % at 6.8 µM | 370,000 compounds, 1.4% hits | AID 652067;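 active = activation above the mean of all tested compounds plus 3 SD, cut at about 5.5% in these data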;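 also: 100% = response to 3 µM Δ7-dafachronic acid high control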
ssDAF12 agonist – S. stercoralis DAF-12 activation, primary screen | HEK293 ssDAF-12/GRIP1 lit1-tk-luc reporter, luminescence; % of 3 µM dafachronic acid response | activation, % at 6.8 µM | 370,000 compounds, 1% hits | AID 652126;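 active = activation above the mean over all tested compounds plus 3 SD, cut at about 0.9% in these data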;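 also: 0% = DMSO-only wells and 100% = 3 µM delta7-dafachronic acid wells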
Numbers without * were called inactive; . = no result shown. An excerpt weighted towards active compounds, which were near 4.1% of everything screened.

SMILES	DAX1 inh-1	DAX1 inh-2	hgDAF-12 ag	hcDAF-12 act	ssDAF12 agonist
CC(=O)Nc1ccc(/C=N/Nc2nncc3ccccc23)cc1	1.4	5.0*	9.2	2.6	-0.4
CN(C)CCCNC(=O)OC1CC2CC1[C@H]1CCCCN1C2=O (stereo partly drawn)	0.6	.	-2.3	-1.6	-1.5
S=C(NCCc1ccccn1)Nc1ccccc1Cl	0.1	-0.4	-1.6	-2.2	-1.8
COc1ccc(NC(=O)c2c(C)nn(-c3ccccc3)c2Cl)cc1	0.1	5.1*	2.0	0.7	-1.0
Cc1cccc(NC(=S)NC2CC3C=CC2C3)c1 (stereo not drawn)	0.0	2.0	1.9	-1.8	-1.1
CCS(=O)(=O)N1CCC(C(=O)Oc2ccccc2Br)CC1	0.2	-2.3	-0.2	-1.1	-1.4
CN(C)C(=O)c1ccc(-c2n[nH]c(=O)c3ccccc23)cc1	1.4	4.8*	-0.6	0.3	-1.5
C[C@@H](CO)N(Cc1cn(Cc2ccccc2)nn1)S(=O)(=O)c1ccc(F)cc1Br	0.3	.	-0.8	-1.7	-0.7
Cc1ccc2nc(-c3ccccc3O)c(Nc3ccc4c(c3)OCCO4)n2c1	-0.1	0.4	0.1	1.6	-1.2
O=C(O)c1ccc(N=NN2CCCC2)cc1	2.0	-0.9	5.4	2.3	-0.3
COc1cccc(C(=O)n2ccc3ccc(-c4ccc5ccn(C(=O)c6cccc(OC)c6)c5c4)cc32)c1	-0.7	.	0.5	0.3	-0.5
Cc1ccc(C(=O)/C=C\Nc2ccc(C)c(C)c2)cc1	1.3	2.9	12.9*	3.6	0.3
Cc1ccc(OCCSc2nc3ncnc(N)c3[nH]2)cc1	1.3	4.3*	0.1	-1.3	-1.6
COc1ccc(NS(=O)(=O)c2cc([N+](=O)[O-])ccc2N/N=C/c2c(C)[nH]c3ccccc23)cc1	-0.2	0.2	1.1	2.0	-0.5
Oc1ccc(-c2nc3ccccc3s2)c(O)c1	2.6	0.7	7.8	1.2	0.2
CC(C)c1ccc(/C=C/C(=O)O)cc1	1.0	4.3*	2.4	1.1	0.0
COc1cccc(NC(=O)CSc2ccccn2)c1	1.0	2.7	12.6*	4.5	0.2
CC(=O)c1cccc(NC(=O)c2ccoc2C)c1	-0.3	0.0	-2.6	-1.0	-1.4
Cn1nccc1C(=O)Nc1sc2c(c1C(N)=O)CCCC2	0.5	-1.4	5.2	1.7	-0.7
O=C(COc1cccnc1[N+](=O)[O-])Nc1ccc2c(c1)CCC2	0.9	0.7	3.5	-1.0	-1.1
O=C(C[n+]1cccc2ccccc21)c1ccc(Br)cc1	-0.2	2.3	3.0	5.0	2.2*
O=C1CC(NS(=O)(=O)c2cccnc2)CN1c1ccc(F)cc1 (stereo not drawn)	3.9*	-0.5	0.2	0.5	-0.7
COc1ccc(C(=O)c2c(O)cc(-c3ccc(OC)cc3)oc2=O)cc1	-0.8	0.7	2.4	-2.6	-0.6
CC(=O)NC(CC(=O)OCC(=O)c1cc(C)ccc1C)c1ccccc1 (stereo not drawn)	4.3*	0.2	-0.7	-0.1	-1.0
CCCCCCC[C@@H](C/C=C/CCC(=O)N(C)C/C(=C/Cl)C/C(=C\C(=O)N1C[C@H](O)CC1=O)OC)OC	-2.3	-1.4	-4.1	-1.7	-1.5
SMILES	DAX1 inh-1	DAX1 inh-2	hgDAF-12 ag	hcDAF-12 act	ssDAF12 agonist
C[C@H](Cc1ccccc1)Nc1ncnc2c1ncn2[C@@H]1O[C@H](CO)[C@@H](O)[C@H]1O	3.8*	0.0	0.9	-3.4	-1.4
Cc1cc(NC(=O)c2cc(-c3ccc(O)cc3)on2)no1	1.6	3.1	10.7*	1.5	-0.7
O=C(CSc1ncnc2[nH]ncc12)Nc1nc(-c2ccc(F)c(F)c2)cs1	-4.4	-4.2	-0.1	-4.1	-3.4
COc1ccc2c3c([nH]c2c1)[C@]1(CCNC=O)Nc2ccccc2C1=NCC3	.	.	2.4	5.5	-0.5
CCOC(=O)CSc1nc2sc3c(c2c(=O)n1-c1ccc(C)cc1)CCN(C)C3	-0.1	-1.2	0.0	6.1*	-0.2
O=C(O)c1ccc(S(=O)(=O)c2ccc3c(c2)C(=O)N(NC(=O)c2ccccc2)C3=O)cc1	1.5	1.0	12.0*	0.7	-0.6
CC(=O)NN1C(=O)c2ccc3c4c(ccc(c24)C1=O)C(=O)N(NC(C)=O)C3=O	-1.2	-2.2	-2.3	0.0	-1.8
CCOC(=O)c1cccc(NC(=O)CN(C)S(=O)(=O)c2ccc(F)cc2)c1	-1.1	.	-0.4	-2.1	-1.3
O=C(O)/C=C/C(=O)Nc1ccc2c(c1)C(=O)c1ccccc1C2=O	2.1	0.3	12.6*	5.3	-0.5
O=C(N/N=C/c1ccc(Cl)cc1Cl)C(=O)NC1CC1	0.5	-0.3	-1.0	0.0	-0.9
O=C(Cc1ccsc1)NNC(=O)c1ccc(F)cc1	2.0	-0.2	4.9	2.9	-0.5
CCOC(=O)Cc1c(C)nc2c(-c3cccc(Br)c3)cnn2c1C	-0.2	0.6	1.0	1.7	-0.1
O=[N+]([O-])c1ccc(O)c(Nc2ncnc3ccccc23)c1	0.6	1.9	-2.0	3.1	1.1*
Cc1c(C(=O)N2C[C@@H](C)O[C@@H](C)C2)oc2c(F)cccc12	0.4	1.6	7.9	3.0	-0.3
O=C(CSc1cccs1)Nc1ccc2ccccc2c1	-0.2	1.2	9.0	-0.8	-1.0
O=C(CCNc1cccc(Cl)c1)c1cccs1	0.8	-0.7	4.9	3.4	1.4*
S=C(NCc1ccccc1Cl)Nc1ccccc1Cl	-0.4	7.4*	4.9	-0.7	-0.9
CCCCCCCCN1C(=O)[C@@H](CC(=O)N2CCC(c3ccccc3)CC2)C[C@@]2(C(=O)OC)C1=C[C@H](C(C)(C)C)O[C@@H]2C	1.2	.	-0.4	1.1	-0.6
O=C1NC(=O)/C(=C/c2ccc(O)cc2)S1	1.4	1.2	13.9*	0.5	-0.8
FC(F)(F)c1ccccc1-c1ccc2nncn2c1	-0.6	.	-0.7	-0.3	-1.5
CCCCc1ncc(CN2CCN(Cc3ccc(C)cc3)C(CCO)C2)[nH]1 (stereo not drawn)	0.0	0.8	-4.1	-1.4	-1.2
COc1cccc(NC(=O)CSc2nnc(-c3ccc(C)cc3)o2)c1	6.5*	6.1*	11.2*	2.9	0.1
CCOc1ccc2nc(SCC(=O)c3ccc(Cl)s3)sc2c1	-0.6	-0.1	2.7	-0.6	-1.1
O=S(=O)(c1cc(F)ccc1F)N1CCN2CCCC2C1 (stereo not drawn)	-0.1	-0.3	0.7	0.3	-0.3
COc1cccc(NC(=O)Nc2cccc(C)n2)c1	0.6	2.2	12.4*	1.3	-0.5
Cc1c(NC(=O)C(C)OC(=O)c2cc(-c3cccc4ccccc34)nc3ccccc23)c(=O)n(-c2ccccc2)n1C (stereo not drawn)	0.3	-0.8	10.9*	-2.0	-0.4
CCN(CC)c1ccc(C(=S)NCc2ccccc2)cc1	0.4	7.3*	-1.6	-2.4	-1.4
